Laboratory results reported in ChEMBL document CHEMBL3988442, “University of Dundee, Small-Polar-MMV Screening Library” (2021).
Among all 48,000 compounds or so, about 13,000 (27%) showed an effect of 50% or more. The list shows a part of the results.

system: Wolbachia pipientis; assay: Anti-Wolbachia Cell-Based Screen; assay type: functional; set-up: scale not given: in the data most compounds retested in dose-response had high values; details: 5 µM

Structure (SMILES) | Percent Effect
c1cncc(OCc2nc(C3CC3)nn2-c2ccc3c(c2)OCCO3)c1 | 1.227%
Cc1csc(CNc2cnn(CC(C)C)c2)n1 | -6.579%
Cc1cnc2n(c1=O)C(CC(=O)NCc1ccccc1Cl)CS2 (configuration not stated) | 121.9%
CCc1ncc(C(=O)N(CCOC)Cc2ccccc2F)cn1 | -19.66%
COc1cc(N2CCC3(CC2)C(c2ccncc2)CC(=O)N3C)ncn1 (configuration not stated) | 16.73%
Cc1ncsc1CCC(=O)NCc1csc(N2CCCC2)n1 | 13.92%
Cn1cc(S(=O)(=O)Nc2ccc3[nH]c(C4CCC4)nc3c2)cn1 | -3.023%
CCn1cc2c(n1)CN(S(=O)(=O)c1ccc(C)cc1)CC2COC (configuration not stated) | -1.212%
Cc1cc(C(=O)N2CCC3(CC2)CN(CCN(C)C)C(=O)O3)nc(C)n1 | -4.106%
CCCS(=O)(=O)N1Cc2ccnn2CC(c2nc(C)no2)C1.O=C(O)C(F)(F)F (configuration not stated) | -10.4%
COc1c(CNCc2ccc(C(=O)N(C)C)cc2)c(C)nn1C.Cl | -9.305%
CC(=O)N(Cc1noc(C2CC2)n1)C1CCN(Cc2ccccc2)C1 (configuration not stated) | 96.7%
Cc1nncn1CCNC(=O)C(C)(C)c1cccc(C(F)(F)F)c1 | 2.023%
Cl.O=C(Nc1cccc(C(=O)OCC2CCCN2)c1)c1ccoc1 (configuration not stated) | -16.18%
CCN(CC)c1nc(C)cc(C(=O)Nc2cccc(C(N)=O)c2)n1 | 132.2%
Cc1nc(C2CCCN2CCc2ccccn2)no1 (configuration not stated) | 0.4664%
CSc1sc(NC(=O)C2CCCN(C(N)=O)C2)nc1C (configuration not stated) | -0.4613%
c1ccc(OCc2noc(CN3CCN(C4CCCC4)CC3)n2)cc1 | 4.136%
CC(N(C)Cc1nc2c(cnn2C)c(=O)[nH]1)C(C)(C)C (configuration not stated) | 1.899%
Cc1cnccc1CN1CCN(C)C2(CCC(=O)N(CC3CC3)CC2)C1 (configuration not stated) | -0.1133%
CCN1CCOCC2(CCCN(C(=O)c3cnccn3)C2)C1 (configuration not stated) | 95.08%
COCCNC(=O)NCc1cc(-c2cccs2)n(C2CCCC2)n1 | 108.7%
Cc1cc(CNC(=O)Nc2cc(F)cc(N3CCCC3)c2)no1 | -57.71%
CCc1nc(N2CCCC(CCOC)(C(=O)O)C2)ncc1C (configuration not stated) | 2.702%
CCC(CC)c1cc(CNC(=O)N2CCOCC2CC)on1 (configuration not stated) | 8.113%
COc1ccccc1OC1CN(Cc2ccc(C(=O)O)cc2)C1 | -24.62%

Structure (SMILES) | Percent Effect
CCc1cc(N2CCSCC2)n2nc(C)c(C)c2n1 | 8.974%
O=C(Cn1cccnc1=O)NC(Cc1cccs1)c1ccccn1 (configuration not stated) | -8.701%
CS(=O)(=O)N[C@@H]1CCN(Cc2cccnc2)[C@H]1Cc1cccnc1 | 0.03565%
CCCC(C)NC(=O)c1ccc(-c2ccco2)[nH]c1=O (configuration not stated) | 12.91%
Cn1ccc(C(=O)N2CCOC(c3ccccc3)C2)cc1=O (configuration not stated) | -8.227%
CC(=O)NCc1ccc(-c2ccccc2C(=O)O)cn1 | 125.9%
Cc1ccccc1N1CCCN(C(=O)CCc2ccncc2)CC1 | 5.689%
CC(C)CN1CCCC2(CCN(C(=O)c3cnccn3)C2)C1 (configuration not stated) | -16.61%
NC(=O)C1CN(C(=O)Nc2ccccc2SC(F)(F)F)CCO1 (configuration not stated) | -3.203%
CN(C)c1nc(N2CCCC2)nc2c1CCN(Cc1nccn1C)CC2.O=C(O)C(F)(F)F | 102.1%
Cc1cc(NCc2cc3n(n2)CCCN(C(=O)C2CCC2)C3)nc(N)n1 | 111.3%
Fc1cnc(N2CCOC3(CCN(Cc4cccs4)CC3)C2)nc1.O=C(O)C(F)(F)F.O=C(O)C(F)(F)F | 104.4%
CCc1nnc(C(C)N(C)Cc2c(C)nn(-c3ccccc3)c2C)o1 (configuration not stated) | 1.844%
CN(C)Cc1ccnc(C2CCCN2Cc2ccc3ncccc3c2)n1 (configuration not stated) | 102.5%
CC/N=c1\nc(NCC)nc2n1C(O)(Nc1cc(C)ccc1C)CS2 (configuration not stated) | 165.1%
CC1CCC(NS(=O)(=O)CC(=O)Nc2ccccc2N2CCCC2)CC1 (configuration not stated) | 3.293%
Cc1ccc(NC(C)C(=O)NCc2cccs2)cc1Cl (configuration not stated) | -17.21%
Fc1ccc(OCCCNC2=NCCN2)cc1.I | 63.04%
O=C(CCc1ccc(F)cc1)NCc1ccnc(NC2CC2)c1 | -8.812%
Cc1ccc(C(=O)N2Cc3ccccc3C2)cc1N1CCNC1=O | -8.111%
CN(Cc1nc(N)c2ccccc2n1)C1CCCN(c2cccnn2)C1 (configuration not stated) | 10.49%
Cc1ccc(F)c2c1N(C(=O)Cc1c(C)nn(C)c1C)CCC2 | 55.91%
CC(C)c1nn(C)c(N(C)C)c1CNCc1cccnc1 | 3.817%
COC(=O)c1ccc(NC(C)c2ccc3c(c2)CC(=O)N3)nn1 (configuration not stated) | 83.43%
CC(NC(=O)NCC1(c2ccc(F)cc2)CC1)c1nncn1C (configuration not stated) | 98.23%
CN(Cc1nnc(C2CC2)n1C)C1CCN(Cc2ccccc2F)C1 (configuration not stated) | 2.374%

Structure (SMILES) | Percent Effect
CC(C)CCN(C(=O)c1cc2c([nH]c1=O)CCCC2=O)C1CC1 | -4.935%
Cc1nc2c(c(N3CCCOCC3)n1)CCN(c1nccs1)CC2 | 108.7%
CCCc1ccc(CN2CCN(C(=O)NCC)[C@H]3CS(=O)(=O)C[C@H]32)o1 | -11.9%
CCNC(=O)N1CC[C@@H](CC(=O)O)[C@@H](CC2=NCCc3ccccc32)C1 | 7.982%
O=C(O)c1cccc(C2CCCN(S(=O)(=O)N3CCOCC3)C2)c1 (configuration not stated) | 13.32%
COc1ncccc1CN1CCc2[nH]cnc2C1CCSC (configuration not stated) | -5.01%
O=C(c1nc2c(s1)CCCN2CC1CC1)N1CCOCC1 | 13.28%
COCCN1C[C@@H]2CN(Cc3cccc(F)c3)CCC[C@]2(C(=O)O)C1.O=C(O)C(F)(F)F.O=C(O)C(F)(F)F | 4.566%
Cc1cc(=O)n2nc(Oc3cc(Cl)cc(Cl)c3)sc2n1 | 108.5%
O=C(Nc1cccnc1)N1CCC(n2ccc(C(F)(F)F)n2)CC1 | -10.86%
O=C(CCN1CCOC(C(F)(F)F)C1)NCc1cccc(Cl)c1 (configuration not stated) | -5.951%
COc1cccc([C@H]2CN(C(=O)c3cc(C)on3)C[C@@H]2N)c1 | -12.5%
CN1CC2(CCN(S(=O)(=O)C3CC3)CC2)c2ccccc21.O=C(O)C(F)(F)F | -12.74%
CCc1nccn1C1CCCN(C(=O)c2cc[nH]n2)C1 (configuration not stated) | 5.506%
CCOCC(=O)NCC1CCN(Cc2ccsc2)CC1 | 164%
CC(C)n1nc(Cn2cccn2)c2c1CN(C1CCOC1)C2.O=C(O)C(F)(F)F (configuration not stated) | -7.587%
COCCOCC(=O)N(Cc1cccc(C)c1)C(C)C | -6.619%
COc1cc(C(=O)NS(=O)(=O)c2cccc(C#N)c2)cc(OC)c1Br | 100.1%
Fc1ccc(CN2CCC3(CCCN(c4nncs4)C3)C2)cc1.O=C(O)C(F)(F)F (configuration not stated) | 5.699%
Cc1cc(NC(=O)C(C)Nc2ccn(Cc3ccccn3)n2)on1 (configuration not stated) | -74.41%
O=C(Nc1ccccc1)C1CN(CC2CC2)CC12CCOCC2.O=C(O)C(F)(F)F (configuration not stated) | -9.303%
COCC(=O)NCc1cc(=O)n2c(n1)CN(Cc1ccncc1)CCC2 | 99.24%
O=C(O)C1(Cc2cccc(-c3ccc(F)cc3)c2)CCOCC1 | 105.2%
CC(C)c1noc(C(C)N2CCN(CCN3CCCC3=O)CC2)n1 (configuration not stated) | -2.358%
CCCc1nnc(N2CCC(N3CCCC(O)C3)CC2)o1 (configuration not stated) | 11.24%
CC(C)(O)C1CCCN(C(=O)Nc2nc(-c3ccccc3)ns2)C1 (configuration not stated) | -3.959%

Structure (SMILES) | Percent Effect
CC(C)NC(=O)C[C@@H]1CCNC[C@@H]1Cc1cc(-c2ccccn2)on1 | -9.264%
Cc1ncc(CN2CCCC2c2ccc(C(=O)NCc3ccoc3)s2)s1 (configuration not stated) | 9.292%
Cc1cc(C(=O)NC2CCc3c(ccc(=O)n3CC(C)C)C2)no1 (configuration not stated) | 105.4%
CN(C)S(=O)(=O)N1CC[C@]2(C[C@H](OCc3ccncc3)CO2)C1.O=C(O)C(F)(F)F | 20.75%
Cc1cc(C(=O)N2CCCC2c2nc(O)cc(C(C)C)n2)on1 (configuration not stated) | 118.7%
CCC(CNC(=O)c1ccc(Br)o1)N1CCc2ccccc2C1 (configuration not stated) | -5.246%
Cc1cccc(CN2CCc3c(CNC(=O)CC#N)nn(C)c3C2)n1.O=C(O)C(F)(F)F | -9.631%
COc1cc(C(C)NCc2cscn2)ccc1SC(F)F (configuration not stated) | -37.81%
COCCN(C)C[C@@H]1CN(C(=O)c2ccc(SC)cc2)C[C@@H]1CO | 113.3%
Cn1nccc1-c1nnn2c1COCC(CNC1CCOCC1)C2.O=C(O)C(F)(F)F.O=C(O)C(F)(F)F (configuration not stated) | 88.78%
COc1ncccc1C(=O)N1CCC2(CC1)CC(OC)CO2.O=C(O)C(F)(F)F (configuration not stated) | 101.4%
Cn1cc(C(=O)N[C@@H]2CN(CC3CCOCC3)[C@@H]3CCCO[C@@H]32)cn1.O=C(O)C(F)(F)F | -2.907%
Cc1nc(C(F)(F)F)nc(N2CCC3(CC2)CC(C(=O)O)N(C)C3)c1C (configuration not stated) | -7.708%
O=C(NCC(O)c1ccccc1Cl)c1cccc(-n2cnnn2)c1 (configuration not stated) | -6.148%
Cc1cc(CN2Cc3ccccc3CC2c2nnc(C)o2)on1 (configuration not stated) | 1.784%
CN1CCc2nc(N(C)C)nc(N3CCC(O)CC3)c2C1 | 12.64%
Cc1nc(N2CCOc3ccc(CO)cc3C2)c2c(C)noc2n1 | -4.645%
O=C(NCc1cccnc1)NCC(O)c1ccccc1C(F)(F)F (configuration not stated) | -3.866%
Cc1noc(C)c1C(=O)N1Cc2ncn(C)c2C(COCC(C)C)C1.O=C(O)C(F)(F)F (configuration not stated) | 115.1%
CCSc1ccc(C(=O)N2CCC3(CC2)[C@H](O)C[C@@H]3O)s1 | 100.2%
CS(=O)(=O)NC1CCN(C(=O)NCC2CCCO2)CC1 (configuration not stated) | -8.8%
Cl.O=C([C@H]1CCCO1)N1CCC2(CC1)CNCc1ccccc12 | -10.28%
CCNC(=O)[C@@H]1C[C@@H](n2cc(CC3CCCCC3)nn2)CN1 | 1.299%
CNc1nc(CNC(=O)Nc2ccccc2-c2noc(C)n2)cs1 | 2.213%
